Experimental data: the supplement of paper PMC11732987, “Enantioselective OTUD7B fragment discovery through chemoproteomics screening and high-throughput optimisation” (Communications Chemistry, 2025)

How the values were obtained:
Test in all cases: log2 ratio of Biotin-Ahx-Ub-VS probe labelling (fragment/DMSO); higher = less target engagement (more negative = stronger competition), active = hit call of the paper (q ≤ 0.05, log2 ratio ≤ -1)
Conditions in all cases: compound concentration: 200 uM; treatment time: 3 h
USP34 = USP34 (UniProt Q70CQ2)
Summary of the method: (§1)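 Using Biotin-Ahx-Ub-VS at 0.5 µM final for 1 h, DUBs were labelled in HEK293T lysate (495 µg per sample) that had first been treated in triplicate with fragment at 200 µM or vehicle for 3 h. NeutrAvidin enrichment, LysC and trypsin digestion and diaPASEF LC-MS/MS followed. Spectronaut label-free quantities were global-median-normalised. Values are average log2 fragment/vehicle ratios by unpaired t-test, using proteins with ≥2 unique peptides.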

USP36 = molecular target: T1, USP36 (UniProt Q9P275)
T1 sequence (whole entry): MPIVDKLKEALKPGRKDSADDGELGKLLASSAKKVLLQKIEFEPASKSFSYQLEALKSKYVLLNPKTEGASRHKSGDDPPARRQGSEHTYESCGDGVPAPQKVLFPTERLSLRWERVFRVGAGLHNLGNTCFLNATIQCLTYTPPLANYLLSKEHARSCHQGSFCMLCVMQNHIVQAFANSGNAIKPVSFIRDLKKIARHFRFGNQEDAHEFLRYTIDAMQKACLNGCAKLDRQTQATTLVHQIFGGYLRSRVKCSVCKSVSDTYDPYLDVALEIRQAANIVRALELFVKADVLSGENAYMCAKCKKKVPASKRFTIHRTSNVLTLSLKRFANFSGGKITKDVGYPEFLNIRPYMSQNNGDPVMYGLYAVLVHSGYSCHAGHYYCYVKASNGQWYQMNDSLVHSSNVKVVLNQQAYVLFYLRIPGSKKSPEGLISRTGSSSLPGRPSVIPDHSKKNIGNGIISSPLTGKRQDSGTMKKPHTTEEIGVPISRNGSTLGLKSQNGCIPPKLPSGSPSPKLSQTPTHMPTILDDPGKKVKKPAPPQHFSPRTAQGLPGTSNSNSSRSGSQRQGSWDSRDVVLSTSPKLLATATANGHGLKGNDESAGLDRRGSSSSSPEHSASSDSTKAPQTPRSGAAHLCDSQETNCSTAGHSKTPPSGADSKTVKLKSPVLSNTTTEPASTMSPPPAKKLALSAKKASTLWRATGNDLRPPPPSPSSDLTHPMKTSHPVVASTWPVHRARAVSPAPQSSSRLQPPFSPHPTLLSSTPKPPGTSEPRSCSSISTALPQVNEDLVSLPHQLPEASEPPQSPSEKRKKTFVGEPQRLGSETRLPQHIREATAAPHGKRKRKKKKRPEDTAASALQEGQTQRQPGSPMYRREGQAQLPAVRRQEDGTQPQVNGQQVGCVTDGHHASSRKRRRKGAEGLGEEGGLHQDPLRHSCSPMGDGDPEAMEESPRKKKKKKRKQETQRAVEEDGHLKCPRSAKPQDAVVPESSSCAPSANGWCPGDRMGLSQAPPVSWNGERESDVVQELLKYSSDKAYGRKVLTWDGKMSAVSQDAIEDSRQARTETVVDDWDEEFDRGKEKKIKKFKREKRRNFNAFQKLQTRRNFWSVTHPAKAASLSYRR
Summary of the method: as §1

USP38 = molecular target: T2, USP38 (UniProt Q8NB14)
T2 sequence (whole entry): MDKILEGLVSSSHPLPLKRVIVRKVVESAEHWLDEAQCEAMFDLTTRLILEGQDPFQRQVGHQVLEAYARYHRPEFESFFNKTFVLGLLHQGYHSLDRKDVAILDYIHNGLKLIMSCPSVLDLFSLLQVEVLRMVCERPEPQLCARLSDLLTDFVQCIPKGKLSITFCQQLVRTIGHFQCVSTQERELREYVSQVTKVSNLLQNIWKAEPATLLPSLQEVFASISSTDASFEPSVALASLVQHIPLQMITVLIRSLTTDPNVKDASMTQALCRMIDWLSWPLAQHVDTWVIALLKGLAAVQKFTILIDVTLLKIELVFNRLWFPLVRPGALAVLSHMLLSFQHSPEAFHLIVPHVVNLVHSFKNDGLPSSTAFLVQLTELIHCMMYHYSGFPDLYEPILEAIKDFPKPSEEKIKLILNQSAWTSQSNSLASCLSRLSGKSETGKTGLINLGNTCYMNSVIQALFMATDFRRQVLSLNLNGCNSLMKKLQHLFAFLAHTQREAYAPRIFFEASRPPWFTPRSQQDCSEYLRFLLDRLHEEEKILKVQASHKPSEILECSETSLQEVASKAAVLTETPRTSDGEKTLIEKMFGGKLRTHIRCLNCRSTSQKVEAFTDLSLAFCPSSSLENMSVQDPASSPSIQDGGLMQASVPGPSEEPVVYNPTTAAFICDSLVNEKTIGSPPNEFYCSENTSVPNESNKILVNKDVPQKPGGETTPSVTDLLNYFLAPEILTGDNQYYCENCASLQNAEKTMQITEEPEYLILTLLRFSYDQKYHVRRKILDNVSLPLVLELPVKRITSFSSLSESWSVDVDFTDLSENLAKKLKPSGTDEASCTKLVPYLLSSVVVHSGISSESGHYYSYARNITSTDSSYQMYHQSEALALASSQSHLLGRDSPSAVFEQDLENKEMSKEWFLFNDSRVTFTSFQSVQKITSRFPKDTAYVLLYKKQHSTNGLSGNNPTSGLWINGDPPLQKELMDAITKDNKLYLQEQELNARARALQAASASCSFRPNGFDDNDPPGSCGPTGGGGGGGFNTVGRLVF
Summary of the method: as §1

USP39 = molecular target: T3, USP39 (UniProt Q53GS9)
T3 sequence (whole entry): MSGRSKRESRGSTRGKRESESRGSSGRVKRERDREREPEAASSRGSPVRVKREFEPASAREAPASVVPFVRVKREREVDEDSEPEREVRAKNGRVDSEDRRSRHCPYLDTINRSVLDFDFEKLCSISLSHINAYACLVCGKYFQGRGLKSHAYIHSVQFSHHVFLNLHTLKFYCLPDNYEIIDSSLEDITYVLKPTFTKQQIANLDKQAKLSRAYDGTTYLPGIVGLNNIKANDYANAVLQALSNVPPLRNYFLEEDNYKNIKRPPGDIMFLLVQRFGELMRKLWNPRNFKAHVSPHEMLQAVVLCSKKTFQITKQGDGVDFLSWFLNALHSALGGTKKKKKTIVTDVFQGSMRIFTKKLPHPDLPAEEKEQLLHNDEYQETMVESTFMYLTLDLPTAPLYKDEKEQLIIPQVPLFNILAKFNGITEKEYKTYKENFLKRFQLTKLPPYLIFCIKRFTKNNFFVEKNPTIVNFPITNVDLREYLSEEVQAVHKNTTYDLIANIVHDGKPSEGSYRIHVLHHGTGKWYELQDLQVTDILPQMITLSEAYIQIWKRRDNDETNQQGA
Summary of the method: as §1

USP4 = molecular target: T4, USP4 (UniProt Q13107)
T4 sequence (whole entry): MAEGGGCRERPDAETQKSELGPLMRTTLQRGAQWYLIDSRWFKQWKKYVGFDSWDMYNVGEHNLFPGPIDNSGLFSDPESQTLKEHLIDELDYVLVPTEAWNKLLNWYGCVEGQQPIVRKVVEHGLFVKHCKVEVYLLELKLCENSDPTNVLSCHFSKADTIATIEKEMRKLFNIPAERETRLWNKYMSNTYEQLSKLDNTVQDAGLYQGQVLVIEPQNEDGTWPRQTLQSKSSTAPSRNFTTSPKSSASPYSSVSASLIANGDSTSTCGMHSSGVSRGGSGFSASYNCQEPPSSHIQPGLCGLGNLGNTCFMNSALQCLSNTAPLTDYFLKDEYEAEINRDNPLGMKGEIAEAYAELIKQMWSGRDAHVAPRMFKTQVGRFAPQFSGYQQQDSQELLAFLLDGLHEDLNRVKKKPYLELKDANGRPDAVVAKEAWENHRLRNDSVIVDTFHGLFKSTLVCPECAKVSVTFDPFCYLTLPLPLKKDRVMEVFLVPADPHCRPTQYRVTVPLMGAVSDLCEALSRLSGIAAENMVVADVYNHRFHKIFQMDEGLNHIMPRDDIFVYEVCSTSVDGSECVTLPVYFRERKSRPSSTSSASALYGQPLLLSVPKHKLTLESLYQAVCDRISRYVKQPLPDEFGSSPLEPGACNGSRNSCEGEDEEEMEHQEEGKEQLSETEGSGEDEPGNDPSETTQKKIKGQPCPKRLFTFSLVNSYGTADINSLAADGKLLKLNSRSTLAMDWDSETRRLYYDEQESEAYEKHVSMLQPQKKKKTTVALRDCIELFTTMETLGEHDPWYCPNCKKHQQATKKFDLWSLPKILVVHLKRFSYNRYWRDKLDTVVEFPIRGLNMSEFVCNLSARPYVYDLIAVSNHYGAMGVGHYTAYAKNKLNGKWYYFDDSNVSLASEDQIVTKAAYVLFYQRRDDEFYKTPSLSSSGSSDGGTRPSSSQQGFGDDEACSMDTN
Summary of the method: as §1

Measured: log2 ratio of Biotin-Ahx-Ub-VS probe labelling

Chain of USP34 (Q70CQ2 whole entry, the tested form may be a part): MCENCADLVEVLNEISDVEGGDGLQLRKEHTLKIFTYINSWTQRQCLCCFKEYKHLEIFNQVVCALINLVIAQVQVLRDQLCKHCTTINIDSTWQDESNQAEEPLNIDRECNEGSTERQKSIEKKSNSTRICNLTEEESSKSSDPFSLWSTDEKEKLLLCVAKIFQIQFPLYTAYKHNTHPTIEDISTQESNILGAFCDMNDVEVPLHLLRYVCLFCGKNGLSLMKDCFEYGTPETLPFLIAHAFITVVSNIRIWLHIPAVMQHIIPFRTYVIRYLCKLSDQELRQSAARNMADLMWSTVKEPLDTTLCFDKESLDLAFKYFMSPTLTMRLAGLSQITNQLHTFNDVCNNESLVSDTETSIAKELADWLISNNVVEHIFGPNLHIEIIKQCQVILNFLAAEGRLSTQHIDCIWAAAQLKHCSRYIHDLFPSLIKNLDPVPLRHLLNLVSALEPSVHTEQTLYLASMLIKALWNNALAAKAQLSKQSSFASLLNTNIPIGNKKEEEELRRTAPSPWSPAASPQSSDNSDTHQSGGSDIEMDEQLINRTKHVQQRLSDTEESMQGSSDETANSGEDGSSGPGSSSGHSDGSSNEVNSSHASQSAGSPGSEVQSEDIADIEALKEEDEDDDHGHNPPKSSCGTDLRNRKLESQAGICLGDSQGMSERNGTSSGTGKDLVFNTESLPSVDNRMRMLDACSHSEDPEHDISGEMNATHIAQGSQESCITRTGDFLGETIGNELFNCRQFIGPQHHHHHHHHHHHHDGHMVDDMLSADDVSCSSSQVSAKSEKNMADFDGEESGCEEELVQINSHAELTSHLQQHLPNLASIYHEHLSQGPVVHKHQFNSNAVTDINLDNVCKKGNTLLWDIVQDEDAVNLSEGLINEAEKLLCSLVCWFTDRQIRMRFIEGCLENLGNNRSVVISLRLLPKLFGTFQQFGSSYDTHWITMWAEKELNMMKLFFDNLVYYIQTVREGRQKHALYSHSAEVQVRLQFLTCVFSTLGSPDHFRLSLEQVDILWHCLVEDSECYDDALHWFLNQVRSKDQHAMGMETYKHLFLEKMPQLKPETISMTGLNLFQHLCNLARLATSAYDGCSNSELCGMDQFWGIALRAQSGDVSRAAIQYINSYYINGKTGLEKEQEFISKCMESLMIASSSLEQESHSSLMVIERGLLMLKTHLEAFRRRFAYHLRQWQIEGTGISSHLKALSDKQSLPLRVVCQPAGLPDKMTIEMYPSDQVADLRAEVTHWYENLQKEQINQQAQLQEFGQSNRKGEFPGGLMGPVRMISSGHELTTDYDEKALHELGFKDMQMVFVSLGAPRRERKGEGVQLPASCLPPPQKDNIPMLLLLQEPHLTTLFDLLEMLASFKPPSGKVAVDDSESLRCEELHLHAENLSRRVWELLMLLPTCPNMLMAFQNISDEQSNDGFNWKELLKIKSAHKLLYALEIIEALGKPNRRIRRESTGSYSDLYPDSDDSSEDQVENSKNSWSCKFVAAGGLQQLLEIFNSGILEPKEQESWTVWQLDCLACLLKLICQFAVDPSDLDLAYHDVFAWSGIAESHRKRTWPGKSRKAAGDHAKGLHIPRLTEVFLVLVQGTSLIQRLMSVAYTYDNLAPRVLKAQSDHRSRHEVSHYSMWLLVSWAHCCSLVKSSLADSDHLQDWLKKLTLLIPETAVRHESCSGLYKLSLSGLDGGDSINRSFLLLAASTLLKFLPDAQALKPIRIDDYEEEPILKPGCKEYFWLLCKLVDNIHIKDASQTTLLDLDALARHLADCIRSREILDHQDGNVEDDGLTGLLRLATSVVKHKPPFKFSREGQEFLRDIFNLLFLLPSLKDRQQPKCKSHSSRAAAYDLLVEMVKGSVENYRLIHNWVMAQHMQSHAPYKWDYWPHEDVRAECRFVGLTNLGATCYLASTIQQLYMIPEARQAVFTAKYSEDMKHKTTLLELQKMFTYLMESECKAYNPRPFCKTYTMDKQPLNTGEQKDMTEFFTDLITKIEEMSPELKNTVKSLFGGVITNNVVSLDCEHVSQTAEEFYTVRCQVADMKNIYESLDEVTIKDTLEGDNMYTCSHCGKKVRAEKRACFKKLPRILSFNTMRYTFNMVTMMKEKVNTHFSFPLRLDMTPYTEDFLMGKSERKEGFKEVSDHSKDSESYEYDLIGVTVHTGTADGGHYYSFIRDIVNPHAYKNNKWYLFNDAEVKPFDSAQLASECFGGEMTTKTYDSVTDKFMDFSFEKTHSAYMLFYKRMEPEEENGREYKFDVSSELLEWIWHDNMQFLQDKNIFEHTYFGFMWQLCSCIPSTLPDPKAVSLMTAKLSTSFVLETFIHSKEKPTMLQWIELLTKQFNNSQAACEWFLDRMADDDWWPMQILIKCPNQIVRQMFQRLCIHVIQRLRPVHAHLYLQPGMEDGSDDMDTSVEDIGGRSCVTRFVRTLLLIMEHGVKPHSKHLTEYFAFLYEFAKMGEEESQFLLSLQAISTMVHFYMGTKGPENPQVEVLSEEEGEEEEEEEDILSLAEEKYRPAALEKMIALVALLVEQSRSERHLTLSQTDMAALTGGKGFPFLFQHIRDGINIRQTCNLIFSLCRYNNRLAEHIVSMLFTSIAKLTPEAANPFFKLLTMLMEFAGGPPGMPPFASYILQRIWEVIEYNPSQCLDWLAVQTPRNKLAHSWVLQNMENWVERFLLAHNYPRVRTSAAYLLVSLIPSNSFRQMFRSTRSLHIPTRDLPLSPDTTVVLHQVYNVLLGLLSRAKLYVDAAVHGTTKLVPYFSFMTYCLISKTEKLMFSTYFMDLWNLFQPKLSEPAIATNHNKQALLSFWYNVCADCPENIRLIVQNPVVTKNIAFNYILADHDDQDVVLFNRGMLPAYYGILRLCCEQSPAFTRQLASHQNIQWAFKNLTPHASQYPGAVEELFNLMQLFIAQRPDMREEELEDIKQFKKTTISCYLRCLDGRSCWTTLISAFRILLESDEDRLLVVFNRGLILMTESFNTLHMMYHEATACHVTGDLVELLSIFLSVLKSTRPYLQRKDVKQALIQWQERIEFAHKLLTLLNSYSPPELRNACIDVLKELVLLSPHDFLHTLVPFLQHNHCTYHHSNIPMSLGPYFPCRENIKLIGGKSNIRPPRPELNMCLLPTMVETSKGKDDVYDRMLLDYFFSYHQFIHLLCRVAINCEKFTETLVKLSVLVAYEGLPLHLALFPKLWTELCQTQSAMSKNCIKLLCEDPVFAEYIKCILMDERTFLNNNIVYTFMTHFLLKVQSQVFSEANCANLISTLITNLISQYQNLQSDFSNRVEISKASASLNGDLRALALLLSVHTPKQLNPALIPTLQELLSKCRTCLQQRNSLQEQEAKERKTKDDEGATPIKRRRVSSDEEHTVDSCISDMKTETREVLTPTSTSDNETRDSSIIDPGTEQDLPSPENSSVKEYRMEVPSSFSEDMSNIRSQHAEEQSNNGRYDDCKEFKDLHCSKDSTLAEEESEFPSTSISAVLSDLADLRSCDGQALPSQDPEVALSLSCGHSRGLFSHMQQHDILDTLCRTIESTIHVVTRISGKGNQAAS

CNC(=O)C1CCN(C(=O)CCl)CC1
inactive: USP34 -0.0658 | USP36 -0.083 | USP38 0.119 | USP39 0.229 | USP4 -0.146
